PubChem BioAssay AID1159580 (chemical genetic matrix, 2015)
Where “and” joins values, the source holds several entries; their conditions need not be identical. Equal values may be shown once. The whole screen tested about 5,500 compounds, of which about 2,000 (36%) were called active. Not shown: some 18% with an inconclusive outcome. No stated cut-off is given here; in the data, active means normalized growth mostly below about 0.91 (no sharp cut-off); inconclusive means no clear call, values can overlap the other calls; inactive means mostly above about 0.92. The list shows a part of the results.

Assay: chemical genetic growth profiling, strain panel (AID 1159580);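 further: tested at 20 µM; growth read once vehicle control cultures reached saturation at 30 °C; 1 = growth at the plate median or of vehicle wells; lower values mean less growth of the strain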
Settings: S. cerevisiae deletion strains, growth OD

Measured: normalized growth

CCNc1nc(Cl)nc(NC(C)C)n1
inactive: locus YAL013W, strain DEP1, hits give low values 1.01 | locus YAL021C, strain ccr4, hits give low values 0.995 | locus YAL026C, strain drs2, hits give low values 1.01 | locus YAL030W, strain snc1, hits give low values 0.999 | locus YBL061C, strain skt5, hits give low values 1.01 | locus YBR009C, strain hhf1, hits give low values 0.99 | locus YBR021W, strain FUR4, hits give low values 1.02 | locus YBR023C, strain chs3, hits give low values 0.998 | locus YBR171W, strain sec66, hits give low values 0.995 | locus YBR229C, strain ROT2, hits give low values 1.01 | locus YBR231C, strain swc5, hits give low values 1.01 | locus YBR279W, strain paf1, hits give low values 0.998 | locus YCL011C, strain gbp2, hits give low values 0.993 | locus YCL016C, strain dcc1, hits give low values 0.995 | locus YCL029C, strain bik1, hits give low values 1.02 | locus YCL061C, strain MRC1, hits give low values 0.99 | locus YCL069W, strain vba3, hits give low values 0.997 | locus YCR088W, strain abp1, hits give low values 1 | locus YDL005C, strain med2, hits give low values 0.999 | locus YDL035C, strain GPR1, hits give low values 1.01 | locus YDL040C, strain nat1, hits give low values 1 | locus YDL074C, strain BRE1, hits give low values 1.01 | locus YDL101C, strain DUN1, hits give low values 1.03 | locus YDL134C, strain PPH21, hits give low values 1.02 | locus YDL185W, strain tfp1, hits give low values 1.02 | locus YDL192W, strain arf1, hits give low values 1.02 | locus YDR001C, strain nth1, hits give low values 0.992 | locus YDR069C, strain doa4, hits give low values 1.01 | locus YDR101C, strain arx1, hits give low values 1.02 | locus YDR137W, strain rgp1, hits give low values 0.999 | locus YDR150W, strain NUM1, hits give low values 1.02 | locus YDR159W, strain sac3, hits give low values 1.01 | locus YDR162C, strain NBP2, hits give low values 1.04 | locus YDR195W, strain ref2 0.987 | locus YDR297W, strain sur2, hits give low values 1 | locus YDR318W, strain mcm21, hits give low values 1.03 | locus YDR334W, strain swr1, hits give low values 0.999 | locus YDR335W, strain msn5, hits give low values 1.01 | locus YDR388W, hits give low values 1.01 | locus YDR392W, strain spt3, hits give low values 1.01 | locus YDR502C, strain sam2, hits give low values 1.02 | locus YEL003W, strain gim4, hits give low values 0.994 | locus YEL037C, strain rad23, hits give low values 1.01 | locus YEL061C, strain CIN8 (second series), hits give low values 1.01 | locus YEL061C, strain CIN8, hits give low values 1.01 | locus YER015W, strain faa2, hits give low values 1 | locus YER016W, strain bim1, hits give low values 0.997 | locus YER110C, hits give low values 1.02 | locus YER111C, strain swi4, hits give low values 1 | locus YER155C, strain BEM2 (second series), hits give low values 0.993 | locus YER155C, strain BEM2, hits give low values 1 | locus YER167W, strain BCK2, hits give low values 1.02 | locus YFR010W, strain ubp6, hits give low values 1.01 | locus YGL078C, strain dbp3, hits give low values 1.02 | locus YGL086W, strain mad1, hits give low values 1.01 | locus YGL167C, strain pmr1, hits give low values 0.994 | locus YGL173C, strain kem1, hits give low values 1.01 | locus YGL227W, strain vid30, hits give low values 0.999 | locus YGL240W, strain doc1, hits give low values 0.98 | locus YGL248W, strain PDE1, hits give low values 1.01 | locus YGL253W, strain hxk2, hits give low values 1 | locus YGR078C, strain PAC10, hits give low values 1.02 | locus YGR135W, strain pre9, hits give low values 1.01 | locus YGR229C, strain SMI1, hits give low values 1.02 | locus YGR252W, strain gcn5, hits give low values 1 | locus YHR013C, strain ard1, hits give low values 1.01 | locus YHR027C, strain rpn1, hits give low values 1 | locus YHR030C, strain SLT2, hits give low values 1.03 and 0.992 | locus YHR079C, strain IRE1 (second series), hits give low values 1.02 | locus YHR079C, strain IRE1, hits give low values 0.99 | locus YHR094C, strain hxt1, hits give low values 1.02 | locus YHR129C, strain ARP1, hits give low values 1.01 | locus YHR142W, strain chs7, hits give low values 0.972 | locus YHR200W, strain rpn10, hits give low values 1.02 | locus YIL066C, strain RNR3, hits give low values 0.944 | locus YIL073C, strain SPO22, hits give low values 1.04 | locus YIL125W, strain kgd1, hits give low values 1.02 | locus YIR030C, strain dcg1, hits give low values 1.03 | locus YJL092W, strain hpr5, hits give low values 0.998 | locus YJL095W, strain BCK1 (second series), hits give low values 1 | locus YJL095W, strain BCK1, hits give low values 1 and 0.985 | locus YJL115W, strain asf1, hits give low values 1.01 | locus YJL129C, strain trk1, hits give low values 0.982 | locus YJL134W, strain LCB3, hits give low values 1.03 | locus YJL154C, strain vps35, hits give low values 0.996 | locus YJL164C, strain tpk1, hits give low values 0.998 | locus YJL166W, strain qcr8, hits give low values 0.993 | locus YJL168C, strain set2, hits give low values 1.02 | locus YJL187C, strain SWE1 (second series), hits give low values 1.02 | locus YJR043C, strain POL32, hits give low values 1.02 | locus YJR066W, strain TOR1, hits give low values 0.959
